# Screening results from PubChem BioAssay.
# In the library only some 19% were active in any assay of this set; here they are far more common.
# IL-1B inflam inh = blocks inflammasome-driven IL-1 beta release; 4.7% of 360,000 active; activity change, % at 57.5 µM; THP-1 LPS/ATP IL-1B secretion, AlphaLISA, 16 h; hits give low values; AID 743279; in the data active means activity change below about -50%; inconclusive means mostly about -30% to -49%
#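 Secreted IL-1B measured by AlphaLISA bead assay after 16 h compound exposure of THP-1 cells; compounds (final up to 57.5 uM) added 1 h before LPS (250 ng/mL) and ATP (1.25 mM) stimulation; lower signal means less secretion.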
# HT1080 IDH1KD tx = kills HT-1080 cells with IDH1 knockdown | HT-1080 IDH1 knockdown viability, ATP luminescence, 48 h | Potency, µM (top dose mostly 46.1 µM), without a hit: top-dose activity, negative = toxicity, hits mostly cytotoxic | 2% of 360,000 active;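 further: potency means the concentration at half of the fitted maximal effect; 0% = DMSO wells and -100% = cell-free medium wells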
#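 CellTiter-Glo luminescence after 48 h compound exposure at 37 degrees C of IDH1-knockdown HT-1080 cells in 5% FBS RPMI. %Activity scaled between DMSO wells and cell-free media wells, with curves fitted and assigned curve classes.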
# TDP1 cell CPT = growth inhibition of DT40 Tdp1-/-;hTDP1 cells with camptothecin (screen for TDP1 inhibitors); chicken DT40 Tdp1-/-;hTDP1 cells + 20 nM CPT, ATP luminescence, 48 h; Potency, µM (top dose mostly 46.2 µM), for inactives: top-dose activity change, negative = growth inhibition, usual class: inhibitors; 12% of 420,000 active; AID 686979; further: potency means the concentration at half of the fitted maximal effect; nearly all actives have a fitted effect of over 55% in size
#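 Chicken DT40 Tdp1-/- cells complemented with human TDP1, 400 cells/well, exposed to compounds plus 20 nM camptothecin for at least 48 h at 37 C; viability read as ATP content by CellTiter-Glo luminescence.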
# HT1080NT lethal = kills 2HG-producing HT-1080-NT fibrosarcoma cells; Potency, µM (doses to about 46.1 µM), without a hit: at the top dose activity, negative = less viability, hits mostly cytotoxic; AID 686970; 1.6% of 360,000 active; HT-1080-NT fibrosarcoma viability, CellTiter-Glo ATP luminescence, 48 h;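 further: NT is the 2HG producing partner of a matched IDH1 knockdown line; potency means the concentration at half of the fitted maximal effect; 0% = DMSO-treated cells and -100% = media-only wells without cells; nearly all actives have a fitted effect of over 55% in size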
#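 Viability by CellTiter-Glo luminescence after 48 h compound exposure at 37C of HT-1080-NT cells (750/well, RPMI, 5% FBS). % activity scaled between DMSO wells and medium-only wells, then curve-fitted and categorized by curve class.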
# DT40 TDP1 no CPT = qHTS for Inhibitors of human tyrosyl-DNA phosphodiesterase 1 (TDP1): qHTS in cells in absence of CPT. Potency, µM (highest dose often 46.2 µM), inactives show top-dose activity change, negative = growth inhibition, hits mostly inhibitors. 15% of 420,000 active. DT40 Tdp1-/- hTDP1 cells, no CPT, ATP luminescence, 48 h; further: potency means the concentration at half of the fitted maximal effect; nearly all actives have a fitted effect of over 55% in size
#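 No-CPT arm: Tdp1-/-;hTDP1 DT40 cells (400/well) plus compounds, incubated ≥48 hr at 37 °C. Readout CellTiter-Glo luminescence.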
# An asterisk follows results filed as active; ? = inconclusive; · = not tested or not shown; [ ] = another dose, or the depositor's remark. Unless noted, the call rests on the fitted dose curve; in most records, active means well fitted curve in the direction sought with a large enough effect; inconclusive means small, poorly fitted or top-dose-only effect, or another doubt; inactive means no such curve, though single readings can be large; an effect the other way counts as inactive or inconclusive. Unless noted, on the % scale 0 is the no-effect control and ±100 the full control effect.
SMILES,IL-1B inflam inh,HT1080 IDH1KD tx,TDP1 cell CPT,HT1080NT lethal,DT40 TDP1 no CPT
CSCCC(NC(=O)c1cccc([N+](=O)[O-])c1)C(=O)O (stereo not drawn),3.2,21.5%,-4.3%,9.4%,-13.0%
Cc1ccsc1-c1nc(CSCC(=O)NCc2ccc3c(c2)OCO3)c(C)o1,?,-1.1%,?,-0.7%,?
CCCC(=O)Nc1c(-c2ccccc2Cl)c(=O)c2ccccc2n1C,-11.8,15.9%,?,11.2%,7.7%
CN(c1ccc(C(=O)Nc2ccccn2)cc1)S(=O)(=O)c1ccccc1,11.8,-0.5%,-29.6%,0.3%,-29.7%
CCOc1ccc(Nc2oc(-c3cccc(Cl)c3)nc2C#N)cc1,7.3,6.0%,?,18.7%,?
COc1cccc(-c2nc(N3CCC(C)CC3)c3ccccc3n2)c1O,13.3,?,18.4µM*,?,20.6µM*
CCCCCCSc1cccc(-c2nc3ccc(C)cn3c2NC2CCCCC2)c1,-4.2,?,?,0.0%,?
COc1ccc(CCNC(=O)c2ccc3c(Cl)c4c(nc3c2)CCCC4)c(OC)c1,·,·,16.4µM*,·,18.4µM*
COc1ccc(CC(=O)OCC(=O)Nc2ncc(Cl)c(C)c2Cl)cc1,2.5,2.7%,-7.0%,-6.5%,-1.4%
Clc1nc(Nc2ccc(N3CCOCC3)cc2)c2ccccc2n1,-64.2*,0.0%,?,0.3%,?
Cc1noc(C)c1CCC(=O)NC1CCCN(Cc2ccc(CC(C)C)cc2)C1 (stereo not drawn),-20.9,-23.9%,18.4µM*,-12.8%,14.6µM*
COc1ccc(S(=O)(=O)N(C)CC(=O)NCc2ccco2)cc1OC,-17.2,-1.4%,-4.1%,-4.1%,-9.7%
Cc1c(C)n(Cc2ccccc2)c2ccc(C(=O)NCc3ccco3)cc12,·,·,?,·,16.4µM*
CCC1CCCCN1CCCNC(=O)c1c(O)nc2ccccn2c1=O (stereo not drawn),-3.4,3.9%,5.7%,4.4%,17.1%
COc1ccc(N(Cc2cccs2)C(=O)COc2ccc([N+](=O)[O-])cc2)cc1,·,·,?,·,25.9µM*
Cc1cc(OC(C)C(=O)N(Cc2cccs2)C2CCS(=O)(=O)C2)ccc1Cl (stereo not drawn),-18.6,-10.5%,?,-7.0%,?
O=C(Nc1cccc(-c2cccc(Cl)c2)c1)C1CCN(Cc2ccon2)CC1,-61.1*,?,13µM*,?,29.1µM*
Cc1cc(NC(=O)C2CCCC2)nc2c1c(=O)oc1ccccc12,18.1,13.5%,?,7.3%,18.4µM*
CCOC(=O)C1=C(C)OC2(O)c3ccccc3C(=O)C12O (stereo not drawn),-5.8,-0.6%,?,-9.2%,20.6µM*
CCOc1ccc(Nc2nc(N)nc(CSC(=S)N3CCN(c4ccccc4)CC3)n2)cc1,-0.8,-9.2%,14.6µM*,-10.6%,18.4µM*
Cc1cccc(C)c1Nc1c(-c2ccccn2)nc2ccccn12,32.2,?,6.51µM*,?,6.51µM*
Fc1ccc(-c2ccc3c(c2)C2CC3CCN2)cc1 (stereo not drawn),0.0,3.3%,18.4µM*,3.3%,23.1µM*
CCN(CC)S(=O)(=O)c1cccc(-c2nnc(SCC(=O)c3cc(C)n(C4CC4)c3C)o2)c1,6.1,3.8%,?,8.6%,16.4µM*
COCOc1cccc(CN2CCC(C)(Oc3ccc(C(C)=O)cc3)C2)c1 (stereo not drawn),-8.4,23.2%,?,16.3%,?
COc1ccc(C2=NN(C(=O)c3cccs3)C(c3ccccc3OC)C2)cc1OC (stereo not drawn),-84.1*,?,?,-27.9%,?
SMILES,IL-1B inflam inh,HT1080 IDH1KD tx,TDP1 cell CPT,HT1080NT lethal,DT40 TDP1 no CPT
COc1ccccc1-c1c(C)oc2cc(OC(=O)c3ccco3)ccc2c1=O,2.6,0.6%,?,0.3%,?
CC1=NN(/C(=N\c2nnc(C)s2)Nc2ccc(C(C)(C)C)cc2)[C@H](c2ccc(C)cc2)S1,?,-9.6%,18.4µM*,-16.3%,?
Cc1cc(Cl)ccc1NC(=O)CCN1C(=O)NC(C)(C)C1=O,3.7,8.1%,-16.3%,8.4%[9.24 µM],7.4%
CCC(=O)c1ccc(Oc2nc3c(c(=O)n(C)c(=O)n3C)n2CC)cc1,17.7,12.9%,?,-2.3%,?
O=C(CSCc1ccc(Br)cc1)NCCc1ccccc1,-23.2,4.2%,-7.5%,3.6%,-8.5%
Cc1cc(Cl)ccc1OCC(=O)Nc1cccc(-c2nc3ccccc3o2)c1,·,·,?,·,12.6µM*
CCN(c1ccccc1)S(=O)(=O)c1cccc(C(=O)Nc2cccc(C)n2)c1,-4.2,-9.6%,23.1µM*,-16.1%,20.6µM*
Cc1cccc(C(=O)NN/C=C/C(=O)c2ccccc2)c1,69.7,-9.5%,?,-13.9%,25.9µM*
COc1ccc(N2CCN(CC(=O)c3ccc(O)c(C)c3O)CC2)cc1,7.7,-1.5%,?,-1.6%,20.6µM*
Cc1ccc(C(=O)NC(=S)N2CCN(c3ccc([N+](=O)[O-])cc3)CC2)cc1,-2.3,-11.8%,?,-5.8%,25.9µM*
CCOC(=O)C(CC)n1cnc2c(nnn2-c2ccc(OC)cc2)c1=O (stereo not drawn),0.0,-0.1%,5.5%,4.4%[9.24 µM],-8.5%
CC(C)Cc1ccc(CN2CCCC(NC(=O)c3nn(C)c(=O)c4ccccc34)C2)cc1 (stereo not drawn),-13.5,-1.1%,?,-7.5%,?
COc1ccc(N2C(=O)/C(=C/c3ccc([N+](=O)[O-])cc3)N=C2C)c(OC)c1,7.8,-0.4%,3.66µM*,9.7%,2.06µM*
CCOC(=O)c1c(C)[nH]c(C)c1C(=O)COC(=O)[C@@H](NC(=O)c1ccco1)C(C)C,8.8,3.6%,-3.7%,8.2%,-16.3%
COCCCNC(=S)N/N=C/c1ccc2c(c1)OCO2,-22.6,8.0%,5.5%,10.5%,-14.3%
C=CC[n+]1c(/C=C/c2ccc(OC(C)=O)c(OC)c2)ccc2ccccc21,-98.6*,?,7.31µM*,?,11.6µM*
O=C1C(=O)c2c(C(=O)c3ccccc3)coc2-c2ccccc21,?,?,3.26µM*,-0.4%,2.06µM*
Cc1[nH]n(-c2ccccc2)c(=O)c1C=Nc1ccc(S(=O)(=O)N=C(N)N)cc1,9.6,-16.8%,-10.7%,0.0%,-28.5%
COc1cccc(NC(=O)CSc2nnc(-c3ccco3)c(-c3ccco3)n2)c1,-6.3,-13.6%,?,1.1%,-29.5%
O=C(C=CC=Cc1ccccc1)c1ccc([N+](=O)[O-])cc1,-25.7,-5.6%,23.1µM*,-0.5%,20.6µM*
NC(=O)c1ccccc1NC(=O)CSc1nc2ccccc2c(=O)[nH]1,9.6,?,?,13µM*,-28.5%
